{"source": "PubChem BioAssay AID893", "about": "(National Center for Advancing Translational Sciences (NCATS), 2007)", "note": "About 5,700 (7.6%) of roughly 75,000 compounds were called active. Roughly 7% stayed inconclusive and do not appear here. Many of the other results were omitted from the sample, so actives are more common in it than they were. Values without a mark were called inactive. Calls come from the whole dose curve; as a rule, active = well fitted inhibition curve with a large enough effect; inconclusive = small, poorly fitted or top-dose-only effect; inactive = no such curve, though single readings can be large or run the other way. % is set by controls: 0 for no effect and ±100 for the full control effect; potency is the fitted concentration of half-maximal effect."}
{"target": "3-hydroxyacyl-CoA dehydrogenase type-2 (Homo sapiens) (UniProt Q99714)", "test": "qHTS Assay for Inhibitors of HSD17B4, hydroxysteroid (17-beta) dehydrogenase 4;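 note: the protocol describes HADH2 (HSD17B10) and not the HSD17B4 of the title; nearly all actives have a fitted effect of over 70% in size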", "conditions": "recombinant HSD17B10, NADH fluorescence kinetic; series mostly up to 57.1 µM; activity change, negative = inhibition: at the top concentration", "in_short": "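20 nM HADH2, pH 9.0 Tris/Tween; cpd preinc 15 min RT; start w/ 1 mM NAD+ + 90 uM b-hydroxybutyryl-CoA; kinetic fluor ex360/em450 q30s x 4 min; delta last-first.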"}
{"smiles": "O=C(Nc1nncs1)c1ccccc1NS(=O)(=O)c1cccs1", "Potency": "25.1 µM (active)"}
{"smiles": "COc1ccc(CC(=O)Nc2ccc(-c3nnc(-c4ccc(C)cc4)o3)cc2)cc1", "Potency": "2.51 µM (active)"}
{"smiles": "Cc1cc(Nc2cccc(F)c2)n2ncnc2n1", "activity change, negative = inhibition": "2.04%"}
{"smiles": "CCCS(=O)(=O)N1CCN(C(=O)c2cccs2)CC1", "activity change, negative = inhibition": "8.42%"}
{"smiles": "CCS(=O)(=O)N1CCN(C(=O)c2cccs2)CC1", "activity change, negative = inhibition": "-2.25%"}
{"smiles": "Cc1cc(C)nc(N2CCN(c3ncnc4c3oc3ccccc34)CC2)n1", "activity change, negative = inhibition": "15.4%"}
{"smiles": "COc1ccc(C2N=C(N)N=C(N)N2c2ccccc2)cc1OC", "note": "(configuration not stated)", "activity change, negative = inhibition": "13.1%"}
{"smiles": "COc1ccc(NC(=O)c2ccc(OC)cc2)cc1", "activity change, negative = inhibition": "-3.22%"}
{"smiles": "CCCCCCCCCc1ccc(OCCOCCOCCOCCOCCOCCOCCOCCOCCO)cc1", "activity change, negative = inhibition": "-0.847%"}
{"smiles": "Cc1c2c(nc3ccccc13)-c1cccc(=O)n1C2", "Potency": "7.94 µM (active)"}
{"smiles": "CCn1c(SCC(=O)NCC2CCCO2)nc2cc(S(=O)(=O)N3CCCCC3)ccc21", "note": "(configuration not stated)", "activity change, negative = inhibition": "-1.8%"}
{"smiles": "O=C(Oc1cccnc1)c1cc2ccccc2oc1=O", "Potency": "25.1 µM (active)"}
{"smiles": "COc1ccc(C(CC(=O)O)NC(=O)Cc2ccccc2)cc1", "note": "(configuration not stated)", "activity change, negative = inhibition": "4.15%"}
{"smiles": "O=C(COC(=O)c1ccc(Oc2ccccc2)cc1)Nc1nnc(-c2ccccc2)o1", "activity change, negative = inhibition": "-2.42%"}
{"smiles": "O=C(CSc1nc2ccccc2o1)N1CCN(c2ccc(Cl)cc2)CC1", "activity change, negative = inhibition": "5%"}
{"smiles": "CCCc1[nH]nc2c1C(c1ccc(Br)s1)C(C#N)=C(N)O2", "note": "(configuration not stated)", "Potency": "20 µM (active)"}
{"smiles": "CCCCNC(=O)CSc1nccn1Cc1ccccc1", "activity change, negative = inhibition": "2.3%"}
{"smiles": "O=S1(=O)CCN2C(=N1)SC1=C2CCN(Cc2ccccc2)C1", "activity change, negative = inhibition": "5.31%"}
{"smiles": "Cc1ccc(NC(=O)CCN2CCc3ccccc3C2)cc1", "activity change, negative = inhibition": "-4.15%"}
{"smiles": "C=CCOc1ccc(/C=N/n2cncn2)cc1OC", "Potency": "15.8 µM (active)"}
{"smiles": "CCN1CCCC1CNc1ncnc2c1[nH]c1ccc(F)cc12", "note": "(configuration not stated)", "Potency": "31.6 µM (active)"}
{"smiles": "COc1ccc(-n2c(SCC(=O)OC(C)C)nnc2-c2ccccn2)cc1", "activity change, negative = inhibition": "6.34%"}
{"smiles": "O=C(Nc1nnc(CCc2ccccc2)s1)C1CCCO1", "note": "(configuration not stated)", "activity change, negative = inhibition": "-4.21%"}
{"smiles": "CCOC(=O)[C@]1(C(/C=C/c2ccco2)NC(=O)OC)CCCC1=O", "note": "(some centres not stated)", "activity change, negative = inhibition": "-2.18% [at 11.4 µM]"}
{"smiles": "CCc1ccc(NC(=O)CSc2nc3ccccc3c(=O)n2CCN2CCOCC2)cc1", "activity change, negative = inhibition": "-11%"}
{"smiles": "CC(=O)Nc1cc(C(=O)O)ccc1S(=O)(=O)c1ccc(Cl)cc1", "activity change, negative = inhibition": "-0.596%"}
{"smiles": "COc1ccc(CCNC(=O)c2ccco2)cc1", "activity change, negative = inhibition": "11.8%"}
{"smiles": "CCOC(=O)C1C(=O)NC(N2CCN(c3ccccc3)CC2)=NC1c1ccco1", "note": "(configuration not stated)", "activity change, negative = inhibition": "8.24%"}
{"smiles": "CCCCCNC(=O)Cc1ccc(OC)cc1", "activity change, negative = inhibition": "3.9%"}
{"smiles": "O=C(CSc1nnc(-c2ccc(NS(=O)(=O)c3ccccc3)cc2)o1)NCC1CCCO1", "note": "(configuration not stated)", "activity change, negative = inhibition": "-16.5%"}
{"smiles": "CC(C)CN1CCc2nc(-c3ccccc3)c3c(c2C1)COC(C)C3", "note": "(configuration not stated)", "activity change, negative = inhibition": "-2.26% [at 11.4 µM]"}
{"smiles": "Cc1nc2ccccc2c2oc(C(=O)NCC3CCCO3)cc12", "note": "(configuration not stated)", "Potency": "31.6 µM (active)"}
